An excerpt weighted towards active compounds, which were near 9.5% of everything screened.
ALDH1A1 inh: qHTS Assay for Inhibitors of Aldehyde Dehydrogenase 1 (ALDH1A1); Aldehyde dehydrogenase 1A1 (Homo sapiens), P00352; Purified ALDH1A1, NADH fluorescence, propionaldehyde substrate; Potency, µM (top dose mostly 75.3 µM), for inactives: at the top dose activity, negative = inhibition, actives largely listed as inhibitors; 7.3% of 220,000 active; AID 1030, 2008; active = well fitted inhibition curve with a large enough effect, not every such curve was filed as active; inconclusive = small, poorly fitted or top-dose-only effect, or another doubt; inactive = no such curve, though single readings can be large or run the other way;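 also: plate controls were no enzyme wells and a reference inhibitor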
Tau fluor cs: Counterscreen qHTS for Inhibitors of Tau Fibril Formation, Fluorescence Polarization; tau K18 P301L Alexa594 fluorescence, heparin fibrillization; Potency, µM (titrated, usually from 57.7 µM), for the others: top-dose activity change, negative = decrease; 0.93% of 280,000 active; AID 1463, 2008; also: nearly all actives have a fitted effect of over 55% in size
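Human tau K18 P301L (15 uM unlabeled, 0.24 uM Alexa 594-labeled) in 100 mM sodium acetate pH 7 with 20 uM heparin, 6 hr at 37 C. ThT 30 uM added, 1 hr ambient; Alexa 594 FP and total fluorescence read at 555/632 nm.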
NPSR antag: qHTS Assay for Antagonists of the Neuropeptide S Receptor: cAMP Signal Transduction; Q6W5P4; 1% of 220,000 active; Potency, µM (doses to about 38.3 µM), inactives show at the top dose activity change, negative = inhibition, hits mostly inhibitors; CHO-NPSR cells, cAMP TR-FRET, antagonist mode; AID 1461, 2008; also: nearly all actives have a fitted effect of over 50% in size
Target sequence (Q6W5P4 whole entry, looked up): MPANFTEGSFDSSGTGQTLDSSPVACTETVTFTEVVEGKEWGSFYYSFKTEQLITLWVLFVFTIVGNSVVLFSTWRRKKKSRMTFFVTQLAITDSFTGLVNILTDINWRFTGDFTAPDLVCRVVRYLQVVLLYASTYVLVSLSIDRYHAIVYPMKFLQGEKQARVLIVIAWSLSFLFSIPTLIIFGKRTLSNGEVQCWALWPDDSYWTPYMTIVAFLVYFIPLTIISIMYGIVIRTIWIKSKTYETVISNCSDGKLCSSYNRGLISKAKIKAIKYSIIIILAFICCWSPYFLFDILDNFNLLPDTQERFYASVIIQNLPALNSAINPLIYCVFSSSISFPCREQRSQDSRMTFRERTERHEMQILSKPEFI
Tau ThT inhib: qHTS for Inhibitors of Tau Fibril Formation, Thioflavin T Binding; recombinant tau K18 P301L (four-repeat tau fragment), heparin-induced fibrillization, ThT fluorescence; Potency, µM (top dose mostly 57.4 µM), for the others: top-dose activity, negative = inhibition, actives largely listed as inhibitors; 2.1% of 270,000 active; AID 1460, 2008; also: nearly all actives have a fitted effect of over 55% in size
Target sequence (P10636 561-689 P618L limits assumed): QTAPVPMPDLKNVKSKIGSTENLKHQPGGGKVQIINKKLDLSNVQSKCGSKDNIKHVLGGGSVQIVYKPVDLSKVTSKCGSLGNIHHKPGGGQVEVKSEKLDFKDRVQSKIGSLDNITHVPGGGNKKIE
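In this qHTS, human K18 P301L tau is incubated with compound and heparin for 6 hr at 37 C, and Thioflavin T fluorescence then reports fibril load.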
HPGD inh: qHTS Assay for Inhibitors of HPGD (15-Hydroxyprostaglandin Dehydrogenase) | 15-hydroxyprostaglandin dehydrogenase [NAD(+)] (Homo sapiens), P15428 | purified HPGD, NADH fluorescence kinetic, PGE2 substrate | Potency, µM, inactives show top-dose activity change, negative = inhibition, hits mostly inhibitors | 4.3% of 150,000 active; active = well fitted inhibition curve with a large enough effect, not every such curve was filed as active; inconclusive = small, poorly fitted or top-dose-only effect, or another doubt; inactive = no such curve, though single readings can be large or run the other way
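NADH formation kinetics: reaction with 30 uM PGE2 and 1 mM NAD+ (final), 20 nM enzyme, Tris-HCl pH 8 with Tween 20, after 15 min compound preincubation at room temperature. Fluorescence change, last versus first of five reads.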
Tau fibril FP: qHTS for Inhibitors of Tau Fibril Formation, Fluorescence Polarization; 0.39% of 280,000 active; Microtubule-associated protein tau (Homo sapiens), P10636; K18 P301L tau heparin fibrillization, Alexa594 FP, 6 h; AID 1468, 2008; Potency, µM (highest dose often 57.7 µM), inactives show top-dose activity, negative = inhibition, usual class: inhibitors; also: nearly all actives have a fitted effect of over 55% in size
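Quantitative HTS format: compounds meet 15 uM recombinant K18 P301L tau and Alexa 594-tau tracer in 100 mM sodium acetate pH 7; 20 uM heparin triggers fibrillization at 37 C over 6 hr; FP gives the signal.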
Active calls of the source: *; ? = inconclusive; · = no result given; ! = a repeat was not active; [ ] = remark or other dose. Unless noted, calls follow the shape of the dose curve; as a rule, active = well fitted curve in the direction sought with a large enough effect; inconclusive = small, poorly fitted or top-dose-only effect, or another doubt; inactive = no such curve, though single readings can be large; an effect the other way counts as inactive or inconclusive. Unless noted, % is scaled to controls: 0 for no effect and ±100 for the full control effect; potency is read from the fitted curve at half-maximal effect.

SMILES	ALDH1A1 inh	Tau fluor cs	NPSR antag	Tau ThT inhib	HPGD inh	Tau fibril FP
CC(C)c1ccc(NC(=O)C2CCCN(S(=O)(=O)c3ccc4[nH]c(=O)ccc4c3)C2)cc1 (stereo unspecified)	·	-9%	·	6%	·	-17%
COC(=O)c1ccc(C(NC(=O)OCc2ccccc2)/C(=C/[C@@H](C)C(=O)NCc2cc(C)on2)c2cccnc2)cc1 (stereo partly specified)	1%	-13%	·	-8%	-6%	0%
Cc1nnc(NC(=O)CSc2n[nH]c(-c3ccccc3)n2)s1	?	-1%	0%	-9%	·	7%
Cc1ccc(SCCNC(=O)CN(c2cccc(C)c2C)S(C)(=O)=O)cc1	·	-20%	·	-11%	·	-3%
O=C1CC(N2CCN(c3cccc(C(F)(F)F)c3)CC2)C(=O)N1c1ccccc1F (stereo unspecified)	20µM*	-14%	-28%[46.1 µM]	-8%	-14%	9%
O=C(Nc1ccc(NC(=O)c2ccccc2O)cc1)Nc1ccc(F)cc1F	·	-20%	7%	-14%	·	5%
CCN(Cc1ccccc1)c1ccc(/C=C(\C#N)c2ccccn2)cc1	14µM*	?	-24%[46.1 µM]	?	·	14%
Cc1ccc(-c2nc(-c3ccccc3)no2)c(Cl)c1	8%	-16%	?	-13%	40µM*	-13%
CCOC(=O)c1c(C)[nH]c(C)c1C(=O)COc1ncnc2cc([N+](=O)[O-])ccc12	2%	-17%	11%	?	·	2%
C[C@](N)(Cc1ccc(O)c(O)c1)C(=O)O	5.6µM*!	?	-31%	?	?	?
CCOc1ccc(S(=O)(=O)NN)cc1	2µM*	-4%	-3%[46.1 µM]	-5%	-1%	-4%
NC(N)=N[C@@H]1C(O)[C@H](N=C(N)N)[C@@H](O)C(O)[C@H]1O (stereo partly specified)	8%[13.5 µM]	·	·	·	-10%	·
COc1ccc(CNC(=O)CSc2nnnn2Cc2ccccc2)cc1	?	-7%	-11%[46.1 µM]	-6%	-3%	-1%
N#Cc1c(NC(=O)Cn2nc(C(F)(F)F)c3c2CCCC3)sc2c1CCC2	7.9µM*	-6%	-3%[46.1 µM]	-5%	8.9µM*	1%
COc1cc(NS(=O)(=O)c2ccc(Nc3nc(-c4ccccn4)cs3)cc2)nc(OC)n1	6%	-26%	17%	-13%	·	14%
CCn1c(SCC(=O)NNC(=O)c2ccc(OC)cc2)nnc1-c1ccco1	-10%	-45%	0%	5.6µM*	·	0%[2.34 µM]
CCN(CC)S(=O)(=O)c1ccc(OC)c(NC(=O)c2cccc(C)c2[N+](=O)[O-])c1	5.6µM*	-20%	-23%	-3%	·	3%
Cc1nc(-c2ccccn2)sc1C(=O)Nc1ccc(Cl)c(Cl)c1	?	?	-26%[46.1 µM]	-6%	?	?
Cc1ccc(CN(C(=O)COc2ccc(C(C)(C)C)cc2)C2CCS(=O)(=O)C2)o1 (stereo unspecified)	·	-9%	·	-2%	·	-3%
CCN1C(=O)c2ccccc2S(=O)c2ccc(C(=O)N3CCN(c4ccc(F)cc4)CC3)cc21 (stereo unspecified)	·	-17%	·	-15%	·	5%
Cn1c(=O)c2c(nc(CN3CCN(C(=O)c4ccco4)CC3)n2Cc2ccc(Cl)cc2)n(C)c1=O	14µM*	-4%	-20%[46.1 µM]	-4%	-6%	2%
CC(=NCCCNC1CCCCC1)C1=C(O)CC(C)(C)CC1=O	28µM*	2%	5%[46.1 µM]	-5%	-4%	-2%
NS(=O)(=O)c1ccc(NC(=S)NCc2ccc(Cl)cc2)cc1	22µM*	-15%	-20%[46.1 µM]	-8%	20µM*	-5%
NS(=O)(=O)c1ccc(NC(=S)NCc2ccc3c(c2)OCO3)cc1	22µM*	-10%	5%	-11%	·	-2%
CCOC(=O)c1c(N)sc(N)c1C(=O)OCC	1.8µM*	?	2%	14µM*	8.9µM*	?
SMILES	ALDH1A1 inh	Tau fluor cs	NPSR antag	Tau ThT inhib	HPGD inh	Tau fibril FP
O=S(=O)(c1ccc(NC(=S)NC2CCCC2)cc1)N1CCCC1	14µM*	-29%	-1%	4%	·	-6%
Cn1cnc(S(=O)(=O)N2CCCC(C(=O)NCc3ccccc3)C2)c1 (stereo unspecified)	·	7%	·	17%	·	1%
Cc1cc(N2CCN(c3nnnn3-c3ccccc3)CC2)n2ncnc2n1	22µM*	-9%	11%[7.67 µM]	-10%	-6%	-2%
CCOC(=O)C1=C(O)/C(=C/c2ccc(-c3ccccc3C(=O)O)o2)SC1=Nc1ccc(C)cc1	2%	-6%	1%[46.1 µM]	-13%	-13%	2%
Cn1cc(/C=C2\SC(=S)N(NC(=O)c3cccc(Cl)c3)C2=O)c2ccccc21	·	-17%	-27%	?	·	-6%
COc1ccc(-c2cc(-c3ccc(OC)cc3)c(C#N)c(SC)n2)cc1	?	-14%	13µM*	-8%	?	?
O=C(Nc1nc(=O)[nH]s1)c1ccccc1	12%	-5%	0%	-9%	·	-5%
C=CCC(C)(Nc1ccccc1)C(=O)OCC (stereo unspecified)	-6%	-3%	·	-5%	-7%	0%
CCOC(=O)N1CCC(NC(=O)c2sc3nc4n(c(=O)c3c2C)CCCC4)CC1	-3%	-4%	0%[46.1 µM]	-9%	1%	-2%
CCOc1ccc(C2C(C#N)=C(C)NC3=C2C(=O)c2ccccc23)cc1 (stereo unspecified)	?	20µM*[quencher]	-15%[46.1 µM]	?	-17%	?
COc1ccccc1NS(=O)(=O)c1cccc(NC(=O)Nc2ccc(Cl)cc2)c1	2%	?	?	7%	·	28µM*
Cn1cccc1C(=O)N1CCC2(CCN(Cc3nccs3)CC2)CC1	-7%	·	·	·	-13%	·
COc1ccc(CNC(=O)c2ccc(NC(=O)N3CCCCc4ccccc43)cc2)c(OC)c1	·	-2%	·	2%	·	1%

Screening data (PubChem)
